According to PubChem BioAssay (NCI):
Compounds without any hit were thinned out: in the full panel of roughly 79,000, 15% have a hit. Calls of active or inactive are those of the source. Rule as the data show it: active = growth inhibition above about 70%; inactive = the rest.

Test: NCI Yeast Anticancer Drug Screen. Data for the mgt1 strain (AID 153)
Conditions: S. cerevisiae mgt1 mutant growth inhibition; at 33.0 µM; stronger effect = higher value
Method in brief: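 Strain: mgt1 yeast, one of a set carrying defined DNA damage repair or cell cycle control alterations. Compound-treated growth compared with vehicle.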

Question: With `CC(CN(C)C)C(=O)/C=C/c1ccc(Cl)c(Cl)c1` (stereo not given) as the compound, how does the growth inhibition read?
Answer: Its growth inhibition is 83% (active).

Question: With `CCCCCCNCCCNc1c2cc(OC)ccc2nc2cccc([N+](=O)[O-])c12` as the compound, how does the growth inhibition read?
Answer: The growth inhibition was 81% (active).

Question: For `NC(=S)N1N=C2c3ccccc3CC[C@H]2[C@@H]1c1ccc(Cl)cc1`, which growth inhibition is on record?
Answer: Its growth inhibition is 29% (inactive).

Question: With `C/C(=N/NC(=S)Nc1ccccc1C)c1ccccn1` as the compound, how does the growth inhibition read?
Answer: The growth inhibition was -22% (inactive).

Question: With `O=C1/C(=C/c2ccc(Cl)c(Cl)c2)CNC/C1=C\c1ccc(Cl)c(Cl)c1` as the compound, how does the growth inhibition read?
Answer: Its growth inhibition is 69% (inactive).

Question: Which growth inhibition does the source give for `CC(C)OP(=O)(OC(C)C)C(=NCCO)NNc1ccc([N+](=O)[O-])cc1` here?
Answer: The growth inhibition was 0% (inactive).

Question: For `N#CCC(=O)N/N=C(\c1ccccc1)C(c1ccccc1)C1(O)C(=O)Nc2c(Cl)ccc(Cl)c21` (stereo not given), which growth inhibition is on record?
Answer: The growth inhibition was -2% (inactive).

Question: For `CC(C)(CN1CCCCC1)C(=O)CC(SCCS(=O)(=O)O)c1ccccc1` (stereo not given), which growth inhibition is on record?
Answer: Its growth inhibition is 8% (inactive).

Question: For `COC1=CCC23C(=O)C=CC(=O)C2(C1)C(=O)c1ccccc1C3=O` (stereo not given), which growth inhibition is on record?
Answer: Its growth inhibition is 40% (inactive).

Question: With `CCCCN(CCCC)c1ccc(N=Nc2ccc(S(=O)(=O)O)cc2)cc1` as the compound, how does the growth inhibition read?
Answer: The growth inhibition was 97% (active).

Question: With `c1ccc2nc3c(nc2c1)sc1ccccc13` as the compound, how does the growth inhibition read?
Answer: Its growth inhibition is 20% (inactive).

Question: With `O=C1c2ccccc2-c2ccc(N=Cc3ccccc3)cc21` as the compound, how does the growth inhibition read?
Answer: Its growth inhibition is -1% (inactive).

Question: For `CNC(=S)N/N=C(/C)CCC/C(C)=N/NC(=S)NC`, which growth inhibition is on record?
Answer: The growth inhibition was 22% (inactive).

Question: For `Nc1ccc(/C=C/c2ccc3cccnc3c2)cc1`, which growth inhibition is on record?
Answer: The growth inhibition was -3% (inactive).

Question: For `COc1ccc2c3c1OC(C)C31CC(=O)CCC1CC2` (stereo not given), which growth inhibition is on record?
Answer: The growth inhibition was -2% (inactive).

Question: Which growth inhibition does the source give for `CCOC(=O)Nc1ccc(C)c(NC(=O)OCC)c1` here?
Answer: Its growth inhibition is 12% (inactive).

Question: With `CCN(CC)CCNc1ccc2nc(C)n3c4ccc(OC)cc4c(=O)c1c23` as the compound, how does the growth inhibition read?
Answer: Its growth inhibition is 26% (inactive).

Question: Which growth inhibition does the source give for `C[N+](C)([O-])CCCNc1c2ccccc2nc2cccc([N+](=O)[O-])c12` here?
Answer: The growth inhibition was 70% (active).

Question: Which growth inhibition does the source give for `O=C(c1cc(=O)c2ccc(O)cc2o1)c1ccc(Cl)cc1Cl` here?
Answer: Its growth inhibition is 89% (active).

Question: Which growth inhibition does the source give for `CCCNC(=O)OCc1c(COC(=O)NCCC)c(-c2ccc(Cl)c(Cl)c2)n2c1CCC2` here?
Answer: Its growth inhibition is -7% (inactive).

Question: For `O=C(Cc1ccccc1)NN1C(=O)C(Cl)C1c1cc(Br)cc(Br)c1O` (stereo not given), which growth inhibition is on record?
Answer: The growth inhibition was 95% (active).

Question: For `CCOC(=O)C(Cc1c2ccccc2cc2ccccc12)(NC(C)=O)C(=O)OCC`, which growth inhibition is on record?
Answer: The growth inhibition was -18% (inactive).

Question: Which growth inhibition does the source give for `O=[N+]([O-])/C=C/c1cc2ccc3ccccc3c2[nH]1` here?
Answer: The growth inhibition was 95% (active).

Question: For `Fc1ccc(Nc2ccc3ccccc3c2)cc1`, which growth inhibition is on record?
Answer: Its growth inhibition is 54% (inactive).

Question: With `O=S1(=O)CCC2=CC(C(F)(F)F)=CC(C(F)(F)F)=CN21` as the compound, how does the growth inhibition read?
Answer: The growth inhibition was 82% (active).

Question: With `O=C(Cc1ccccc1)NNc1nc(NNC(=O)c2ccncc2)nc(Nc2ccc([N+](=O)[O-])cc2)n1` as the compound, how does the growth inhibition read?
Answer: The growth inhibition was 62% (inactive).

Question: For `CCCCS/C(=C(/C#N)C(N)=O)c1cc2c([nH]1)CCCC2`, which growth inhibition is on record?
Answer: Its growth inhibition is -14% (inactive).

Question: Which growth inhibition does the source give for `O=C(O)c1ccccc1C(=O)OC1CCc2ccccc2C1` (stereo not given) here?
Answer: The growth inhibition was -1% (inactive).

Question: Which growth inhibition does the source give for `CCOC(=O)/C(=C\c1cccc(C)c1)C(C)=O` here?
Answer: Its growth inhibition is 91% (active).

Question: Which growth inhibition does the source give for `NC(=S)N/N=C1\c2ccccc2CCC1CCC1(O)CCc2ccccc2C1=O` (stereo not given) here?
Answer: The growth inhibition was 82% (active).

Question: Which growth inhibition does the source give for `Cc1cccc2c(Cl)c3cccc(C)c3nc12` here?
Answer: Its growth inhibition is 0% (inactive).

Question: Which growth inhibition does the source give for `Nc1ccc2c(c1)C(=O)c1c(F)cccc1-2` here?
Answer: Its growth inhibition is 13% (inactive).

Question: With `N#CSCC1COc2ccccc2O1` (stereo not given) as the compound, how does the growth inhibition read?
Answer: Its growth inhibition is 68% (inactive).

Question: With `Cc1ccc(S(=O)(=O)NC(=O)C2C(=O)CC3(CCCCC3)CC2=O)cc1` as the compound, how does the growth inhibition read?
Answer: Its growth inhibition is 80% (active).

Question: With `CC1=NN(C(=O)c2ccccc2O)C(=O)/C1=C/c1ccco1` as the compound, how does the growth inhibition read?
Answer: Its growth inhibition is 88% (active).
